Shown are actives, neighbours in structure and some others; about 9.3% of the full set was active somewhere.
FLuc modulator: counter-screen for miR-21 project: firefly luciferase inhibitors or activators; P08659; purified FLuc, Km substrates, luminescence inhibition; Potency, µM (top dose mostly 57.5 µM), for the others: at the top dose activity change, negative = inhibition, usual class: inhibitors; AID 588342; actives 6.9% (n = 360,000);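 note: plate controls were vehicle for no effect and reference inhibitor for full effect; nearly all actives have a fitted effect of over 55% in size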
Target sequence (P08659 whole entry, looked up): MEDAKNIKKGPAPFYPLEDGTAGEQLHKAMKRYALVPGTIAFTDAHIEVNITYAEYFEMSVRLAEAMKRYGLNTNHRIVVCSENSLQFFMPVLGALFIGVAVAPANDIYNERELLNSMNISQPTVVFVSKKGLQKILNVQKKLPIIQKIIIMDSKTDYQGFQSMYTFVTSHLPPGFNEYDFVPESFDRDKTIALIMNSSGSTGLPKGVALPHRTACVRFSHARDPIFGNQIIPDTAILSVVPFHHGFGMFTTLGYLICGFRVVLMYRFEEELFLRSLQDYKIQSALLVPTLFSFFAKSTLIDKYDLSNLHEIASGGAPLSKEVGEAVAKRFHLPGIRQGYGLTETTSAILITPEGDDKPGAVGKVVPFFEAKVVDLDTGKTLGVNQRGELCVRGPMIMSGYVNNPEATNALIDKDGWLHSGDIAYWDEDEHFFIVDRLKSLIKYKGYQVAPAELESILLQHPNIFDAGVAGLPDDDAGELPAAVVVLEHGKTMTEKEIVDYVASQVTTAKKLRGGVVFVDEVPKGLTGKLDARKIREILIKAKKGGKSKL
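Purified P. pyralis luciferase (10nM final) with 10uM D-luciferin and 10uM ATP (Km levels) in 50mM Tris acetate pH 7.5, 10mM Mg acetate, 0.01% Tween-20, 0.05% BSA; qHTS 6-point titration, ~60 µM downward; luminescence read.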
SMN2 splice enh: enhancers of SMN2 splice variant expression; HEK293 SMN2-luciferase splicing reporter, luminescence, 30-36 h; Potency, µM (titrated, usually from 46.1 µM), for the others: at the highest dose activity change, positive = activation, hits mostly activators; actives 2.8% (n = 210,000); AID 1458; note: % of control where 0% means no effect; nearly all actives have a fitted effect of over 55% in size
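HEK293 cells carry an SMN2 […]–luciferase reporter in which exon 7 inclusion puts luciferase in frame. Cells were plated 10-12 h before compound addition, then incubated 30-36 h at 37C. ONE-Glo luminescence was read; sodium butyrate at 4.5 mM final served as control.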
NPC1 promoter act: NPC1 promoter activation; Huh7 NPC1 promoter luciferase reporter, 24 h; Potency, µM (titrated, usually from 9.22 µM), inactives show top-dose activation, hits mostly activators; actives 2.4% (n = 320,000); note: % of control where 0% means no effect; nearly all actives have a fitted effect of over 60% in size
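Quantitative HTS used a cell-based reporter: Huh7 cells stably bearing the NPC1 promoter upstream of luciferase were treated with compounds for 24 h, and promoter activation was read as luminescence.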
ELG1 genotoxic: genotoxicity induction in ELG1-luciferase HEK293T cells; HEK293T ELG1-luciferase reporter, luminescence, 16 h; AID 504466; actives 1.3% (n = 330,000); Potency, µM (highest dose often 46 µM), for inactives: at the top dose activity change, positive = activation, usual class: activators; note: % of control where 0% means no effect; nearly all actives have a fitted effect of over 60% in size
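Step 1: seed 2,000 HEK293T ELG1-luciferase cells per well. Step 2: add compound or DMSO, incubate 16 hr at 37 °C. Step 3: ONE-Glo, 30 min at room temperature, read luminescence.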
Rab9 prom act: activates the Rab9 promoter | actives 2.8% (n = 320,000) | Huh7 Rab9 promoter-luciferase reporter, luminescence, 24 h | Potency, µM (series often up to 9.22 µM), for inactives: top-dose activation, negative = inhibition, hits mostly activators | AID 485297; note: % of control where 0% means no effect; nearly all actives have a fitted effect of over 60% in size
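Huh7 cells stably carrying a Rab9 promoter-luciferase reporter, 1500 cells per well in OP-MEM I with 10% FBS, treated with compound 24 hours at 37C. Luciferase activity read by luminescence after 10 minutes with Amplite reagent.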
ELG1 repair inh: ELG1-dependent DNA repair inhibition | HEK293T ELG1-luciferase reporter, luminescence, 16 h; DNA damage induced by 5-fluorouridine | Potency, µM (top dose mostly 46.1 µM), without a hit: at the top dose activity change, negative = inhibition, most hits filed as inhibitors | actives 2.3% (n = 330,000) | AID 504467; note: % is set by controls: 0 for no effect and ±100 for the full control effect; nearly all actives have a fitted effect of over 55% in size
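Quantitative HTS, concentration-response format. 2,000 cells/well co-treated with 5-fluorouridine and compound, 16 hr in 5% CO2 at 37 °C; ONE-Glo luminescence read after 30 min.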
* hit, by the source's call; ? = inconclusive; / = not tested or not shown; [ ] = dose if it differs, or a comment. Calls come from the whole dose curve; as a rule, active = well fitted curve in the direction sought with a large enough effect; inconclusive = small, poorly fitted or top-dose-only effect, or another doubt; inactive = no such curve, though single readings can be large; an effect the other way counts as inactive or inconclusive. Potency is the fitted concentration of half-maximal effect.

SMILES | FLuc modulator | SMN2 splice enh | NPC1 promoter act | ELG1 genotoxic | Rab9 prom act | ELG1 repair inh
Cc1ccc(C(=O)Nc2nnc(S(=O)(=O)N3c4ccccc4CC3C)s2)cc1 (configuration not stated) | -1% | / | / | / | / | /
COc1ccc(N2CCN(CC(=O)Nc3ccccc3C(=O)NCc3ccccc3)CC2)cc1 | -1% | / | 1% | -8% | -12% | 7.1µM*
COc1ccc(SCC(=O)c2cc(C)c(OC(=S)N(C)C)c(C)c2)cc1 | 17µM* | -12% | 27% | 15% | ? | -14%
COc1cccc(-n2ccn(CC(=O)Nc3ccccc3F)c(=O)c2=O)c1 | 6% | / | / | / | / | /
CCn1cc(C(=O)N2CCN(c3ccc(F)cc3)CC2)c(=O)c2cc(S(=O)(=O)N3CCOCC3)ccc21 | 3% | -12% | / | / | / | /
COc1cccc(C=Nc2ccccc2C#N)c1O | 2.7µM* | ? | -2% | 0% | -2% | -1%
C=CCN1C(=O)/C(=C2\SC(N3CCOCC3)=NC2=O)c2cc(Br)ccc21 | -14% | 11% | -1% | -6% | -3% | ?
Cc1ccsc1C(=O)NCCc1c[nH]c2ccccc12 | 19µM* | / | ? | ? | ? | ?
Cc1ccc(NC(=O)Nc2cccc(C)n2)c(C)c1 | ? | / | 22% | ? | ? | ?
Cc1nc2ccc(NC(=O)c3ccco3)cc2s1 | ? | / | ? | ? | 2.8µM* | ?
O=C(O)c1cccc(OCc2ccccc2Cl)c1 | 9.5µM* | / | ? | 4% | ? | ?
C(=C(c1ccccc1)c1ccccc1)c1ccccn1 | 1% | / | -3% | 3% | 2% | 12%
CC(C)C=O | / | 0% | / | / | / | /
O=C(COc1ccc(F)cc1F)Nc1cccnc1 | -15% | / | 10% | 17% | 5% | ?
Cc1[nH]c2ccc(C(=O)OCC(=O)Nc3cccc(S(N)(=O)=O)c3)cc2c1C | 17µM* | / | -2% | 4% | 18% | ?
Cc1ccc(C)c(S(=O)(=O)N2CCCC2CNC(=O)C(=O)NCCN2CCOCC2)c1 (configuration not stated) | 0% | / | 1% | 0% | -4% | -1%
O=C(CNC(=O)C1CCCCC1)Nc1ccc(F)c(Cl)c1 | 2% | 18µM* | -8% | 0% | -1% | -4%
CCC1CN(C(=O)N2CCC(C(=O)NCCc3ccccc3)CC2)c2ccccc2O1 (configuration not stated) | 1% | / | -4% | -8% | -4% | ?
O=C(CN1C(=O)NC2(CCOc3ccccc32)C1=O)NCCc1ccc(F)cc1 (configuration not stated) | / | / | / | 1% | / | 2%
Cc1cc(C)c2c(N)c(C(=O)N/N=C/c3ccccc3)sc2n1 | 3.4µM* | / | 1.8µM* | ? | 1.8µM* | ?
COc1ccccc1/C=C/C(=O)c1ccc(Cl)cc1 | 7.6µM* | -19% | ? | ? | 13% | ?
CCc1ccc(/C=N/NC(=O)c2ccccn2)cc1 | 0.48µM* | / | 0.45µM* | ? | 0.13µM* | ?
Cc1ccc(S(=O)(=O)N2CCN(c3ccccc3)CC2)s1 | / | / | / | -1% | / | -6%
CCOC(=O)c1cc(-c2ccc(OC)cc2)n[nH]1 | 17µM* | / | ? | ? | ? | ?
CCOC(=O)Cc1csc(N)n1 | -1% | -4% | -1% | 1% | 10% | -1%
SMILES | FLuc modulator | SMN2 splice enh | NPC1 promoter act | ELG1 genotoxic | Rab9 prom act | ELG1 repair inh
Cc1cccc(C(=O)Nc2sc3c(c2C(=O)Nc2ccccc2)CCC3)c1 | ? | -12% | / | / | / | /
O=C(Cc1c[nH]c2ccccc12)Nc1nnc(C2CC2)s1 | 1% | 11µM* | 2% | -10% | -1% | -7%
Cc1nc2c3cc(F)ccc3n(Cc3ccccc3)c2s1 | -2% | -5% | -2% | 18% | -6% | ?
CCCC(=O)c1ccc(N2CCCCC2)c(F)c1 | 13µM* | -7% | ? | ? | ? | ?
O=C(CSc1nnc(-c2n[nH]c3ccccc23)n1-c1ccccc1)Nc1ccccc1Cl | 0% | -20% | -4% | -19% | 0% | 23µM*
Cc1ccc(C(=O)CSc2nnc3c4ccccc4nc(Cc4ccccc4)n23)cc1 | 1% | -17% | -4% | -4% | -16% | 0%
O=C1COc2ccc(S(=O)(=O)N3CCCCCC3)cc2N1 | 1% | / | -3% | 2% | 0% | 12%
Cc1csc(NC(=O)c2cccnc2)n1 | -11% | / | -2% | 9% | 2% | ?
Cc1cc(O)c(C(C)C)cc1C1(c2cc(C(C)C)c(O)cc2C)OC(=O)c2ccccc21 | -9% | -19%[9.22 µM] | -4% | -10% | -6% | 16µM*
COc1ccc(/C=C(/CC(=O)NCc2ccc(Cl)cc2)c2nc3ccccc3s2)cc1 | -18% | -13% | 4% | 16% | -4% | 27%
O=C(NCC(c1cccnc1)N1CCOCC1)C(=O)Nc1cccc(Cl)c1 (configuration not stated) | -3% | / | / | / | / | /
CCOc1ccc(-c2nnc3ccc(SCC(=O)Nc4nc5ccccc5s4)nn23)cc1 | 1% | 0% | 0% | 0% | -1% | 7.3µM*
CN(C)c1ccc(/C=C/C(=O)c2c(O)c3ccccc3oc2=O)cc1 | 21µM* | / | 24% | 10% | ? | ?
Cc1ccc(N=CC2=C(O)CC(c3ccco3)CC2=O)cc1 (configuration not stated) | 11µM* | -14% | 1% | 8% | 11% | 4%
O=C1CN(C(=O)c2ccc(S(=O)(=O)N3CCCCC3)cc2)C(c2ccc(F)cc2)c2cc(F)ccc2N1 (configuration not stated) | 3% | 5% | / | / | / | /
O=C(Nc1ccccc1)Nc1ccc(C(=O)N2CCOCC2)cc1 | 13µM* | 20µM* | ? | ? | 1% | ?
Cc1cc(C(=O)Nc2cccc(/C=C/C(=O)O)c2)c(C)o1 | 13µM* | 8% | 2% | 1% | 5% | -4%
O=C(Nc1ccccc1)C(=O)c1c[nH]c2ccccc12 | 1.7µM* | / | 3.5µM* | 0.92µM* | 1.8µM* | ?
CCOC(=O)/C=C/C(=O)Nc1ccc(S(=O)(=O)Nc2nccs2)cc1 | -3% | / | -6% | 0% | 1% | 13%
O=C1N=C(N2CCN(c3ccccc3)CC2)S/C1=C\c1ccco1 | ? | -5% | 7% | -2% | 0% | ?
O=C(Nc1ccc2oc(-c3cccnc3)nc2c1)c1ccco1 | 15µM* | 3% | ? | 16% | ? | ?
